From the supplement of paper PMC10849652
Of roughly 7,900 targets only a part is listed; those with a hit were picked by preference. About 0.6% of all pairs of compound and target were hits.

Assays:
Test in all cases: log2 fold change, soluble protein after heating vs DMSO (PISA); higher = thermal stabilisation; K562 cells, 10 uM, 30 min; active = over 0.2 and 3.5 SD of the protein, either way, in both replicates (recomputed)
bafetinib = compound: Cc1ccc(NC(=O)c2ccc(CN3CC[C@H](N(C)C)C3)c(C(F)(F)F)c2)cc1Nc1nccc(-c2cncnc2)n1 [bafetinib]
Outline: (§1)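 Soluble protein was defined as the supernatant after 21,000xg for 90 min. It came from K562 cells at 2×10^6 cells/mL given 10 μM compound for 30 min, heated in aliquots for 3 min across 48°C-58°C, pooled, and extracted in PBS with 0.5% NP-40 at 4°C, and was quantified by TMTpro 16plex LC-MS/MS with equalised channel sums. Thermal stability against control samples, from duplicates, is reported as log2 fold change.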

[1] = compound: Cc1cccc(CC(=O)N2CCc3c2ccc(-c2cn(C)c4ncnc(N)c24)c3F)n1
Outline: as §1

nilotinib = compound: Cc1cn(-c2cc(NC(=O)c3ccc(C)c(Nc4nccc(-c5cccnc5)n4)c3)cc(C(F)(F)F)c2)cn1 [nilotinib]
Outline: as §1

[2] = compound: Cc1nc(Nc2n[nH]c3c2CN(C(=O)N[C@H](CN(C)C)c2ccccc2)C3(C)C)c2sccc2n1
Outline: as §1

dasatinib = compound: Cc1nc(Nc2ncc(C(=O)Nc3c(C)cccc3Cl)s2)cc(N2CCN(CCO)CC2)n1 [dasatinib]
Outline: as §1

[3] = compound: Cc1ncc(-c2ccnc(Nc3ccc(S(C)(=O)=O)cc3)n2)n1C(C)C
Outline: as §1

[4] = compound: Cn1cc(-c2ccc3c(c2)CCN3C(=O)Cc2cccc(C(F)(F)F)c2)c2c(N)ncnc21
Outline: as §1

[5] = compound: Cn1cc(-c2ccc3nnc(C(F)(F)c4ccc5ncccc5c4)n3n2)cn1
Outline: as §1

tipifarnib = compound: Cn1cncc1[C@@](N)(c1ccc(Cl)cc1)c1ccc2c(c1)c(-c1cccc(Cl)c1)cc(=O)n2C [tipifarnib]
Outline: as §1

mubritinib = compound: FC(F)(F)c1ccc(/C=C/c2nc(COc3ccc(CCCCn4ccnn4)cc3)co2)cc1 [mubritinib]
Outline: as §1

[6] = compound: NC(=O)Nc1cc(-c2cccc(F)c2)sc1C(=O)N[C@H]1CCCNC1
Outline: as §1

[7] = compound: NC(=O)c1cnc(N[C@@H]2CCCC[C@@H]2N)nc1Nc1cccc(-n2nccn2)c1
Outline: as §1

[8] = compound: NC1(c2ccc(-c3nc4ccn5c(=O)[nH]nc5c4cc3-c3ccccc3)cc2)CCC1
Outline: as §1

[9] = compound: NCC(=O)Nc1ccc(-n2nc(C(F)(F)F)cc2-c2ccc3c(ccc4ccccc43)c2)cc1
Outline: as §1

entinostat = compound: Nc1ccccc1NC(=O)c1ccc(CNC(=O)OCc2cccnc2)cc1 [entinostat]
Outline: as §1

vorinostat = compound: O=C(CCCCCCC(=O)Nc1ccccc1)NO [vorinostat]
Outline: as §1

citarinostat = compound: O=C(CCCCCCNC(=O)c1cnc(N(c2ccccc2)c2ccccc2Cl)nc1)NO [citarinostat]
Outline: as §1

silmitasertib = compound: O=C(O)c1ccc2c(c1)nc(Nc1cccc(Cl)c1)c1ccncc12 [silmitasertib]
Outline: as §1

[10] = compound: O=C1NC(=O)C(c2cnc3ccccn23)=C1c1cn2c3c(cc(F)cc13)CN(C(=O)N1CCCCC1)CC2
Outline: as §1

[11] = compound: c1cc(OCCN2CCCCC2)cc(-c2n[nH]c3ccc(-c4nnc[nH]4)cc23)c1
Outline: as §1

Measured: log2 fold change

SCG3 (UniProt Q8WXD2)
inactive: bafetinib 0.075 | [1] -0.027 | nilotinib 0.172 | [2] -0.098 | dasatinib 0.151 | [3] -0.032 | [4] 0.147 | [5] -0.037 | tipifarnib 0.044 | mubritinib -0.01 | [6] 0.028 | [7] -0.051 | [8] 0.114 | [9] 0.061 | entinostat 0.009 | vorinostat 0.025 | citarinostat -0.015 | silmitasertib -0.029 | [10] 0.018 | [11] -0.098

RBM26 isoform 2 (UniProt Q5T8P6)
Sequence of UniProt Q5T8P6 (Q5T8P6 whole entry, looked up): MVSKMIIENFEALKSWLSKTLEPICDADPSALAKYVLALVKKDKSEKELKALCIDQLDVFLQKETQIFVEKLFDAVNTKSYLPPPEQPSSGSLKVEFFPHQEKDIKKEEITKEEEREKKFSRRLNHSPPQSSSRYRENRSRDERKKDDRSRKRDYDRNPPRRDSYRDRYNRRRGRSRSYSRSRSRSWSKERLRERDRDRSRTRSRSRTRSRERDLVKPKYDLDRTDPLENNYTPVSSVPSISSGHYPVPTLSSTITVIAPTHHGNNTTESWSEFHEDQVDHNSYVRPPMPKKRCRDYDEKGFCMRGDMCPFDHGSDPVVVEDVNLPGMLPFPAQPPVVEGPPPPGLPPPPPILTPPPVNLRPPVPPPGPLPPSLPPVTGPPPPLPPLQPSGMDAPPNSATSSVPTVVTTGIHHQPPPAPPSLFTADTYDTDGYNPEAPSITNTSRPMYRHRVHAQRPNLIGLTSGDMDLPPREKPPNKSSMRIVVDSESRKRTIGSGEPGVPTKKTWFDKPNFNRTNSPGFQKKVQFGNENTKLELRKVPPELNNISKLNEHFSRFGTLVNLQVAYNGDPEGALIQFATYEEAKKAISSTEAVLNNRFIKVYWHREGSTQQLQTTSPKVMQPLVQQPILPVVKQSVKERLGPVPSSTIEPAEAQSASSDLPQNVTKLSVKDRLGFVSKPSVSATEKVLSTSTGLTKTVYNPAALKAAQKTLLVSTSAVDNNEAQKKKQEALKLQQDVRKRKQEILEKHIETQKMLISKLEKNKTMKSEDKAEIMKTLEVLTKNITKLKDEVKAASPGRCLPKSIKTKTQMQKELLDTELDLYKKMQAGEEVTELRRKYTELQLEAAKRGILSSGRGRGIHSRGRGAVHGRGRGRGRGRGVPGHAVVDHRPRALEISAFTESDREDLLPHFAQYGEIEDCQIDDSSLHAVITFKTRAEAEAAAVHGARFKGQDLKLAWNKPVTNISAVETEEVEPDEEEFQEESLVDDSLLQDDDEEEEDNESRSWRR
inactive: bafetinib -0.003 | [1] 0.058 | nilotinib -0.088 | [2] -0.432 | dasatinib -0.176 | [3] 0.021 | [4] 0.12 | [5] 0.168 | tipifarnib -0.033 | mubritinib 0.045 | [6] -0.001 | [7] 0.031 | [8] -0.135 | [9] -0.103 | entinostat 0.141 | vorinostat 0.103 | citarinostat 0.193 | silmitasertib -0.1 | [10] -0.05 | [11] 0.017

RRP9 (UniProt O43818)
inactive: bafetinib -0.02 | [1] -0.103 | nilotinib 0.046 | [2] -0.042 | dasatinib 0.106 | [3] -0.107 | [4] -0.062 | [5] -0.102 | tipifarnib 0.074 | mubritinib -0.046 | [6] 0 | [7] 0.053 | [8] 0.14 | [9] 0.08 | entinostat -0.002 | vorinostat -0.035 | citarinostat 0.003 | silmitasertib 0.069 | [10] 0.112 | [11] -0.073

SLC1A5 (UniProt Q15758)
inactive: bafetinib 0.041 | [1] 0.004 | nilotinib 0.067 | [2] 0.023 | dasatinib 0.023 | [3] 0.014 | [4] 0.035 | [5] -0.032 | tipifarnib 0.026 | mubritinib 0.052 | [6] -0.057 | [7] 0.117 | [8] 0.155 | [9] 0.03 | entinostat -0.041 | vorinostat -0.039 | citarinostat -0.003 | silmitasertib -0.016 | [10] -0.001 | [11] -0.03

SESN2 (UniProt P58004)
Sequence of UniProt P58004 (P58004 whole entry, looked up): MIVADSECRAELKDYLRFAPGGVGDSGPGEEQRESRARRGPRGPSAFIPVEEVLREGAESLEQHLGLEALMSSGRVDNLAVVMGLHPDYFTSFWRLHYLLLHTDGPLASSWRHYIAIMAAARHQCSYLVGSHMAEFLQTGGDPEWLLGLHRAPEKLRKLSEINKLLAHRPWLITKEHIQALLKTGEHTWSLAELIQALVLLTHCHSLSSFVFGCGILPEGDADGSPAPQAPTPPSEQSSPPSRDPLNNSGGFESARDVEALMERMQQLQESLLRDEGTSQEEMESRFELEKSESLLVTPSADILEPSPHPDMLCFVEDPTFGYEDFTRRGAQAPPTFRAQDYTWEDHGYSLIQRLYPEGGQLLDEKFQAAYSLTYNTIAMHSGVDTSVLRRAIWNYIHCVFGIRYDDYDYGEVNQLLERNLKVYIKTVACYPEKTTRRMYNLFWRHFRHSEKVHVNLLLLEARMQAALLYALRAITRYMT
inactive: bafetinib -0.09 | [1] 0.136 | nilotinib -0.02 | [2] -0.207 | dasatinib -0.034 | [3] -0.063 | [4] 0.069 | [5] -0.069 | tipifarnib -0.213 | mubritinib 0.042 | [6] -0.069 | [7] -0.159 | [8] -0.129 | [9] -0.093 | entinostat 0.075 | vorinostat 0.079 | citarinostat -0.081 | silmitasertib 0.108 | [10] -0.123 | [11] 0.026

SIDT2 isoform 2 (UniProt Q8NBJ9)
Sequence of UniProt Q8NBJ9 (Q8NBJ9 whole entry, looked up): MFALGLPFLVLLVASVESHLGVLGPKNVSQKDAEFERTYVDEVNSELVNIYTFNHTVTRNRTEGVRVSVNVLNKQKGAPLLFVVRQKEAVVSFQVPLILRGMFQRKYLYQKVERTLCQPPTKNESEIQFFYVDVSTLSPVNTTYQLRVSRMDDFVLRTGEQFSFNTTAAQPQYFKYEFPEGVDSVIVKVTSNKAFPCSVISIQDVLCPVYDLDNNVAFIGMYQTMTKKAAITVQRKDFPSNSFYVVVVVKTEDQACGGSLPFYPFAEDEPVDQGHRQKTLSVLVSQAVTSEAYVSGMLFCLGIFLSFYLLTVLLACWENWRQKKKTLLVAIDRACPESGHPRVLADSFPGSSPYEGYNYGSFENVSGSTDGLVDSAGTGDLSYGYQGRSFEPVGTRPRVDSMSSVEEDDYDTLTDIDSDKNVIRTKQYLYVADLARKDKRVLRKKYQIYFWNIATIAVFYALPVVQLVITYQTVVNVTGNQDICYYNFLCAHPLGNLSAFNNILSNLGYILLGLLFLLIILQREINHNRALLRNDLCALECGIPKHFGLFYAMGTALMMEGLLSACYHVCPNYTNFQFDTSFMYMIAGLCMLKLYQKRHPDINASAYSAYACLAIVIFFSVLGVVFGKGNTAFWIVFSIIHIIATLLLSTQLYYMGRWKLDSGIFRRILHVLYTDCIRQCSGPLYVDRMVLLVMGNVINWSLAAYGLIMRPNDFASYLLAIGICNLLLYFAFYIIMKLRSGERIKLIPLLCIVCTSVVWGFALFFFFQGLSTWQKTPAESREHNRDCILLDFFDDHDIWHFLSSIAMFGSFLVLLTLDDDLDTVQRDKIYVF
inactive: bafetinib -0.24 | [1] -0.025 | nilotinib -0.005 | [2] 0.104 | dasatinib 0.041 | [3] 0.025 | [4] -0.003 | [5] 0.038 | tipifarnib 0.073 | mubritinib -0.001 | [6] 0.057 | [7] -0.01 | [8] -0.086 | [9] 0.297 | entinostat -0.064 | vorinostat -0.107 | citarinostat 0.002 | silmitasertib -0.067 | [10] 0.029 | [11] 0.108

RAB3GAP2 (UniProt Q9H2M9)
Sequence of UniProt Q9H2M9 (Q9H2M9 whole entry, looked up): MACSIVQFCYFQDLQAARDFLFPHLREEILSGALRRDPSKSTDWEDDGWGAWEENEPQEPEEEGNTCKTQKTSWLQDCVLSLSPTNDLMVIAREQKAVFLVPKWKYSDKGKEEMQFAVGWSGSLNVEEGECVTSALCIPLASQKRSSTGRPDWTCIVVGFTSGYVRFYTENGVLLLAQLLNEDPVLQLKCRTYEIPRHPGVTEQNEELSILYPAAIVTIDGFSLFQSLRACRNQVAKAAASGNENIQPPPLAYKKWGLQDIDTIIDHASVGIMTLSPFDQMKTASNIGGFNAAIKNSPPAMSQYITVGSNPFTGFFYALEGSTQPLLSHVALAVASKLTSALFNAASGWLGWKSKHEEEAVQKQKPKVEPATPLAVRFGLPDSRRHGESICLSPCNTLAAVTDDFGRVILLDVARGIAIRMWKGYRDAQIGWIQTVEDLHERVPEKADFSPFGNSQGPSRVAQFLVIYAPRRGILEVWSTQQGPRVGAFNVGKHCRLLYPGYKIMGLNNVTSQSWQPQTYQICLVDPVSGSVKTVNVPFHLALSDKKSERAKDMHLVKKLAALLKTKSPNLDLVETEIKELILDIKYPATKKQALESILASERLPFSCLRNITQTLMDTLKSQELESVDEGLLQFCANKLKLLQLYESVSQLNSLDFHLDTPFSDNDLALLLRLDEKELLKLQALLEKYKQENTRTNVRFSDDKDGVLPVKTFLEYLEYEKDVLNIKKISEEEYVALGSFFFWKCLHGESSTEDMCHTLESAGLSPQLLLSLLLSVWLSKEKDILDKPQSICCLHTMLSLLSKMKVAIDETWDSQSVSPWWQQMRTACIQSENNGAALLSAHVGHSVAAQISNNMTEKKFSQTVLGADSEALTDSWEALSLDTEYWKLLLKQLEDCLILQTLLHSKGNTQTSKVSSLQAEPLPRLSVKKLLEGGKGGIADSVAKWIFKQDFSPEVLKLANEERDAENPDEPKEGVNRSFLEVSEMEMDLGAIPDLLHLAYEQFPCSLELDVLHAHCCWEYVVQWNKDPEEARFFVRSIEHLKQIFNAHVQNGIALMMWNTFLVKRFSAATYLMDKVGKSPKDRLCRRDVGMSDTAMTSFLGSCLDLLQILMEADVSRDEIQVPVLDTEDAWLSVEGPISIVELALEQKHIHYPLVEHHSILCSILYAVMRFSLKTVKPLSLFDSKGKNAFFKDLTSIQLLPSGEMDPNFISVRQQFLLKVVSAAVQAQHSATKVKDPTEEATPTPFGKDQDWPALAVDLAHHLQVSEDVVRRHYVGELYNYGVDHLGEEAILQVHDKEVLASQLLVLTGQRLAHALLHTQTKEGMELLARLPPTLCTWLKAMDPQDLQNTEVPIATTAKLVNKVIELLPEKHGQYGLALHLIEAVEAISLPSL
inactive: bafetinib 0.059 | [1] 0.091 | nilotinib -0.026 | [2] -0.088 | dasatinib -0.14 | [3] 0.006 | [4] -0.077 | [5] -0.029 | tipifarnib -0.046 | mubritinib -0.087 | [6] -0.049 | [7] -0.067 | [8] -0.089 | [9] -0.04 | entinostat 0.057 | vorinostat 0.106 | citarinostat 0.089 | silmitasertib 0.095 | [10] 0.099 | [11] -0.065

RBM12 (UniProt Q9NTZ6)
Sequence of UniProt Q9NTZ6 (Q9NTZ6 whole entry, looked up): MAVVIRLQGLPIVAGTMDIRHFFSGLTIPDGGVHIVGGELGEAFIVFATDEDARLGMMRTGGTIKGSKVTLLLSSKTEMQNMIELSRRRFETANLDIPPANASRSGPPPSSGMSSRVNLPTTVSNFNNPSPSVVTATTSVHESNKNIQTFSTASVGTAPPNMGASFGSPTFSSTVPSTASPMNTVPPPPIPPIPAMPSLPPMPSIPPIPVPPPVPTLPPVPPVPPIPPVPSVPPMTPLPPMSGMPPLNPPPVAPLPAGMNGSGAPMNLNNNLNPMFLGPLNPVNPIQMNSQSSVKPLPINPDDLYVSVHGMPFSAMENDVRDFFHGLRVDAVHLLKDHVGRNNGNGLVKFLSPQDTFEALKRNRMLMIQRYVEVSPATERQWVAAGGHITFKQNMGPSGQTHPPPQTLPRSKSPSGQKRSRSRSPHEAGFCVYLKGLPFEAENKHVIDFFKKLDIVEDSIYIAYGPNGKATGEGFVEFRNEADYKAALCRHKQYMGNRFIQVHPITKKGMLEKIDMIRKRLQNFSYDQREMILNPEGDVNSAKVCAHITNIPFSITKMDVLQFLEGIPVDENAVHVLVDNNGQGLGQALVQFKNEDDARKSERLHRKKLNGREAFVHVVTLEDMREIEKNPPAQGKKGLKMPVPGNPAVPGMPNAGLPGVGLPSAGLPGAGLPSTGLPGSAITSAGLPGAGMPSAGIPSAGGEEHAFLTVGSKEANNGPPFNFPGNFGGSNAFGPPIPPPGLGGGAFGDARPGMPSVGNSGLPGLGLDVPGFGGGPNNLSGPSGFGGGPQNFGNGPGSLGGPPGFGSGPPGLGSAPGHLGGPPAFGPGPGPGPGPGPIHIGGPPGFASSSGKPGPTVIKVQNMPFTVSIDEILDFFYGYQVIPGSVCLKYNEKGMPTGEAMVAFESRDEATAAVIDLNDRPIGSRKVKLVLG
inactive: bafetinib 0.026 | [1] 0.046 | nilotinib -0.108 | [2] -0.227 | dasatinib -0.287 | [3] -0.09 | [4] 0.048 | [5] 0.015 | tipifarnib -0.061 | mubritinib 0.032 | [6] -0.044 | [7] -0.062 | [8] -0.219 | [9] -0.106 | entinostat 0.133 | vorinostat 0.128 | citarinostat 0.107 | silmitasertib -0.026 | [10] -0.219 | [11] -0.002
